Laboratory results published in PubChem BioAssay (NCI).
Values joined by “and” are separate entries in the source; they are usually repeats but may differ in a detail not shown here. Equal values may be shown once. The panel holds about 83,000 compounds, 20% with a hit somewhere; the sample as a whole holds those more often.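 Step 1: grow cells in 96-well plates. Step 2: add test compound at a single concentration. Step 3: incubate 48 h. Step 4: record percent growth.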 Active and inactive are the calls of the source. Rule for the calls: active = growth percent below 10; inactive = the rest.

The compounds below were run on HOP-62 NSCLC (assay: NCI-60 one-dose screen, 48 h (100 = growth as untreated, 0 = no growth, -100 = all killed)). Settings: 10 µM.

Q: How did the growth turn out when `CC/C(=C(\c1ccc(O)cc1)c1ccc(OCCN(C)C(=O)COCCNC(=O)Cc2ccc3c(c2)CN([C@@H]2CCC(=O)NC2=O)C3=O)cc1)c1ccccc1` was run?
A: 16.2% (inactive)

Q: `CC/C(=C(\c1ccc(O)cc1)c1ccc(OCCN(C)C(=O)CCOCCNC(=O)c2ccc3c(c2)CN([C@@H]2CCC(=O)NC2=O)C3=O)cc1)c1ccccc1` was tested. Which growth did it give?
A: 94.4% (inactive)

Q: `CC/C(=C(/c1ccc(O)cc1)c1ccc(OCCN(C)C(=O)COCCOCCNC(=O)c2ccc3c(c2)CN([C@@H]2CCC(=O)NC2=O)C3=O)cc1)c1ccccc1` was tested. Which growth did it give?
A: 81% (inactive)

Q: `CC/C(=C(/c1ccc(O)cc1)c1ccc(OCCN(C)C(=O)CCOCCNC(=O)Cc2ccc3c(c2)CN([C@@H]2CCC(=O)NC2=O)C3=O)cc1)c1ccccc1` was tested. Which growth did it give?
A: 52.3% (inactive)

Q: Which growth does the source give for `CC/C(=C(/c1ccc(O)cc1)c1ccc(OCCN(C)C(=O)COCCOCCNC(=O)Cc2ccc3c(c2)CN([C@@H]2CCC(=O)NC2=O)C3=O)cc1)c1ccccc1` here?
A: 38.8% (inactive)

Q: `CC/C(=C(\c1ccc(O)cc1)c1ccc(OCCNC)cc1)c1ccccc1` was tested. Which growth did it give?
A: 96.8% (inactive)

Same assay, conditions: 10 µM unless noted

Q: How did the growth turn out when `CC1(C)CC(=O)C2=C(C1)OC(N)=C(c1nc3ccccc3[nH]1)C2c1ccc(Cl)cc1` (configuration not stated) was run?
A: 87% (inactive) and 116% (inactive)

Q: With `COc1cc(C=O)ccc1Oc1nc(Nc2ccc(F)cc2)nc(N(C)C)n1` as the compound, how does the growth read?
A: 90% (inactive) and 85.7% (inactive)

Q: For `CCC(=O)c1c2c(c3ccc4c5ccccc5ccc4n13)C(=O)c1ccccc1C2=O`, which growth is on record?
A: 81.7% (inactive)

Q: `CCCCNC(=S)Nc1ccc(OCc2nc3ccc(Cl)cc3[nH]2)cc1` was tested. Which growth did it give?
A: 49.5% (inactive)

Q: With `Nc1ccc(-c2ccc3ncnc(N4CCc5cc(F)c(Cl)cc54)c3c2)cn1` as the compound, how does the growth read?
A: 37.5% (inactive)

Q: How did the growth turn out when `N#CC1=C(c2cccs2)Nc2c(c(-c3ccccc3)nn2-c2ccccc2)C12C(=O)Nc1ccc(Cl)cc12` (configuration not stated) was run?
A: 28.8% (inactive)

Q: For `C=CCn1c(O)c(N=Nc2nc(-c3cc4ccccc4oc3=O)cs2)c2ccccc21`, which growth is on record?
A: 80.8% (inactive)

Q: For `Fc1ccccc1CNc1nc(SCCN2CCOCC2)nc2c1cnn2CC(Cl)c1ccc(Br)cc1` (configuration not stated), which growth is on record?
A: 40% (inactive)

Q: For `O=C(CSc1nnc(-c2ccc(-c3nc4ccc(Cl)cc4[nH]3)cc2)o1)Nc1ccccc1`, which growth is on record?
A: -27.1% (active)

Q: For `O=C(CSc1nnc(-c2ccc(-c3nc4ccc(Cl)cc4[nH]3)cc2)o1)Nc1ccc(Cl)cc1`, which growth is on record?
A: -13.6% (active)

Q: Which growth does the source give for `Nc1nc(-c2ccccc2)c(N=Nc2ccc(Cl)cc2Cl)s1` here?
A: -61.9% (active)

Q: Which growth does the source give for `COc1c(B(O)O)cccc1-c1nc2ccc3cn[nH]c3c2c2c1CCCC2` here?
A: 68.7% (inactive)

Q: `Nc1nn2c(-c3cc4cc(Br)ccc4oc3=O)ccnc2c1N=Nc1ccccc1` was tested. Which growth did it give?
A: 1.3% (active)

Q: How did the growth turn out when `O=C1/C(=C/c2cnc(-c3ccccc3)s2)SC(=S)N1Cc1ccc2c(c1)OCO2` was run?
A: 12.2% (inactive)

Q: Which growth does the source give for `O=C(c1ccc(O)cc1)C1[C@H](c2ccc(Cl)cc2)[C@@H](c2ccccc2)NC12C(=O)Nc1ccc(Br)cc12` (some centres not stated) here?
A: -28.9% (active)

Q: How did the growth turn out when `COC(=O)c1cc(C(=O)C(C)(C)C)n2c3ccccc3c3ccccc3c12` was run?
A: 132% (inactive)

Q: `COc1ccc2[nH]c(O)c(N=Nc3nc(-c4ccccc4)cs3)c2c1` was tested. Which growth did it give?
A: 21.3% (inactive)

Q: For `CC1CCc2c(sc3nc(SCC(=O)c4cccc([N+](=O)[O-])c4)n(-c4ccccc4)c(=O)c23)C1` (configuration not stated), which growth is on record?
A: 77.7% (inactive)

Q: Which growth does the source give for `C=CCSc1nnc(-c2ccc(-c3nc4ccc(Cl)cc4[nH]3)cc2)o1` here?
A: 39.9% (inactive)

Q: `O=C(Nc1nc2ccccc2s1)Nc1ccccc1Cl` was tested. Which growth did it give?
A: 12.2% (inactive)

Q: How did the growth turn out when `CC[C@@]12CC(C(=O)OC)=C3Nc4cc5c(cc4[C@@]34CCN(C[C@H]3O[C@H]31)[C@@H]24)[C@@H]1[C@H](O5)[C@@H](O)[C@@]2(CC)CC(C(=O)OC)=C3Nc4cc(O)ccc4[C@@]34CCN1[C@@H]24` was run?
A: -54.4% (active)

Q: For `CCOc1ccccc1NC(=O)N/C(N)=N/c1nc2ccccc2s1`, which growth is on record?
A: 33.6% (inactive)

Q: For `COc1sc(/C=N/NC(=O)c2[nH]c3ccc(Br)cc3c2-c2ccccc2)cc1Cl`, which growth is on record?
A: -27% (active)

Q: For `COc1cc(CNC(=O)C[C@H](C)CCC=C(C)C)ccc1OCc1cn(-c2ccccc2Cl)nn1`, which growth is on record?
A: 79.3% (inactive)

Q: `COc1ccc(-c2cc(C(=O)OCc3ccc(Br)cc3)nn2-c2ccc(S(C)(=O)=O)cc2)cc1OC` was tested. Which growth did it give?
A: 75.9% (inactive)

Q: `N#CC1=C(c2ccco2)Nc2c(c(-c3ccccc3)nn2-c2ccccc2)C12C(=O)Nc1ccc(Br)cc12` (configuration not stated) was tested. Which growth did it give?
A: 10.5% (inactive)

Q: With `N/C(=N\c1nc2ccc([N+](=O)[O-])cc2s1)NC(=O)Nc1ccccc1Cl` as the compound, how does the growth read?
A: 51.3% (inactive)

Q: `S=C(Nc1ccccc1)Nc1ccc(OCc2nc3ccc(Cl)cc3[nH]2)cc1` was tested. Which growth did it give?
A: 90.4% (inactive)

Q: How did the growth turn out when `COc1ccc(N=Nc2c(N)nn3c(N)c(C#N)c(-c4ccc(C)cc4)nc23)cc1` was run?
A: 63.6% (inactive)

Q: Which growth does the source give for `O=C(NC(=S)N1CCN(c2ncnc3c2cnn3-c2ccccc2)CC1)c1ccc(F)cc1` here?
A: 70.6% (inactive)

Q: For `Cc1cccc(C)c1Nc1nnc(-c2c[nH]c3ccccc23)o1`, which growth is on record?
A: 83.1% (inactive)
